About 3,200 (25%) of roughly 13,000 compounds showed an effect of 50% or more. The list shows a part of the results.

The values below come from paper PMC4552634, “A New Set of Chemical Starting Points with Plasmodium falciparum Transmission-Blocking Potential for Antimalarial Drug Discovery” (PLoS ONE, 2015).

The assay has as its system P. falciparum stage V gametocytes. Also on record: BacTiter-Glo ATP luminescence viability of purified stage V gametocytes in 384-well plates, per cent inhibition versus DMSO. Conditions: 48 h, 5 µM; inhibitor.
As a reminder, the % Inhibition is the change of the read-out against control, counted positive when it falls. As for `Cc1[nH]c(C)c(-c2ccc(OCCOc3ccc(C(F)(F)F)cn3)cc2)c(=O)c1Br` [TCMDC-135554], the “% Inhibition” value was 40.45%.

Turning to `COc1ccc(-c2cccc(NC(=O)c3ccc(F)cc3)c2)cc1CN1CCCN(C)CC1` [TCMDC-132607], the “% Inhibition” value is recorded as 5.891%.

`CCc1ccccc1N1CCN(CCCCNC(=O)c2ccc(NC(=O)c3ccc(Cl)cc3)cc2)CC1` [TCMDC-138192]: the “% Inhibition” value turned out to be 63.87%.

As to `CCCCC(=O)N(CCOC)Cc1ccc(-c2ccc(CNCCC)cn2)cc1` [TCMDC-141536], the “% Inhibition” value is on record as 72.35%.

For `O=C(/C=C/c1ccc(Cl)c(Cl)c1)NC1CCC(N2CCC(c3c[nH]c4ccc(O)cc34)CC2)CC1` (stereo not drawn) [TCMDC-139812], the “% Inhibition” value was determined as 98.54%.

On to `OCCN1CCN(c2nc(Nc3cccc(F)c3)c3cnn(-c4ccccc4)c3n2)CC1` [TCMDC-124948], for which the “% Inhibition” value amounted to 87.2%.

Regarding `CC(C)C[C@H](NC(=O)c1ccc(OCCN2CCOCC2)cc1)C(=O)N[C@H](/C=N/NC(=O)c1ccccc1)CCc1ccccc1` [TCMDC-135817], the “% Inhibition” value is reported as 2.96%.

As to `Nc1ncnc2cc(-c3cccc(S(N)(=O)=O)c3)sc12` [TCMDC-135294], the “% Inhibition” value turned out to be -17.5%.

Consider `O=C(NCCCCN1CCC(c2ccc3c(c2OCC2COCO2)CCCC3)CC1)c1ccc(-c2ccc(C(F)(F)F)cc2)cc1` (stereo not drawn) [TCMDC-138770], for which the “% Inhibition” value was 14.16%.

Consider `CNC(=O)Cc1ccc(C(=O)Nc2cccc(-c3cccc(-c4nc5c(C)cccc5[nH]4)c3)c2)cc1` [TCMDC-137075], for which the “% Inhibition” value was -29.46%.

For the compound `C[C@H](NC(=O)c1c(CN2CCN(C(=O)C(C)(C)C)CC2)c(-c2cccs2)nc2ccccc12)C1CCCCC1` [TCMDC-141723], the “% Inhibition” value was -7.5%.

For the compound `CCC[C@@H]([C@@H](CC1CCCCC1)C(=O)N[C@H](C(=O)Nc1nccs1)C(C)(C)SCCNC(=O)OCC)N(O)C=O` [TCMDC-137778], the “% Inhibition” value is on record as 36.34%.

For the compound `Cc1cc(NC2CCN(CC3CCCCC3)CC2)nc(Nc2ccccc2Cl)n1` [TCMDC-137017], the “% Inhibition” value was -7.805%.

On to `CNC(=O)c1cncc(/C=C/c2ccccc2S(N)(=O)=O)c1` [TCMDC-138266], for which the “% Inhibition” value was 49.76%.

For the compound `O=C(Nc1cccc(-c2cccc(-c3ccc(F)cc3)n2)c1)c1ccc([N+](=O)[O-])o1` [TCMDC-124807], the “% Inhibition” value came to 101.6%.

Take `CC1(C)CC(NCCCCCCCOc2ccc(OCc3ccccc3)cc2)CC(C)(C)N1` [TCMDC-138958]: the “% Inhibition” value is 104%.

With `CCc1cn(C)c2c(N3CCCC3=O)cc(C(=O)N[C@@H](Cc3ccccc3)[C@H](O)CNCc3cccc(OC)c3)cc12` [TCMDC-135195], the “% Inhibition” value is given as 21.06%.

Regarding `CC(Cc1ccc(C(=O)OCCOC(=O)c2ccc(CC(C)NCC(O)c3cccc(C(F)(F)F)c3)cc2)cc1)NCC(O)c1cccc(C(F)(F)F)c1` (stereo not drawn) [TCMDC-131544], the “% Inhibition” value came to 75.47%.

Turning to `FC(F)(F)c1ccc(COc2cc(Cl)ccc2Cn2ccnc2)cc1` [TCMDC-137640], the “% Inhibition” value is on record as -9.557%.

Turning to `CCCCCNc1nc2nc(N)nc(N)c2nc1-c1ccccc1` [TCMDC-141983], the “% Inhibition” value worked out at -14.59%.

Take `CC1(C)NC(N)=NC(=N)N1OCC1CCCCC1` [TCMDC-131616]: the “% Inhibition” value is recorded as -0.7745%.

Turning to `CCCN(CCC)CC(O)COc1ccccc1C(=O)Nc1ccccc1` (stereo not drawn) [TCMDC-125708], the “% Inhibition” value is -0.1626%.

For the compound `S=c1nc(-c2ccccc2)n2ccsc2n1` [TCMDC-123905], the “% Inhibition” value was determined as 9.815%.

Regarding `N#Cc1c(F)cc(N2CCC(NCC[C@H](N)Cc3ccc(F)c(F)c3)CC2)cc1F` [TCMDC-132121], the “% Inhibition” value came to 103.9%.

Regarding `COc1ccc(NC(=O)c2ccc(-c3nc(-c4ccccc4)cs3)cc2)cc1N1CCN(C)CC1` [TCMDC-138980], the “% Inhibition” value was found to be -14.93%.

With `C[C@@H](CNc1ccnc(Nc2ccc3[nH]c(=O)[nH]c3c2)n1)c1ccccc1` [TCMDC-136803], the “% Inhibition” value is listed as -37.25%.

In the case of `CCCCCCCc1c(C)[nH]c2cc(OC)ccc2c1=O` [TCMDC-137173], the “% Inhibition” value was determined as 75.71%.

In the case of `O=C(CSc1ccc(Cl)cc1)NC1CCC(CN2CCC(c3c[nH]c4ccccc34)CC2)CC1` (stereo not drawn) [TCMDC-139953], the “% Inhibition” value is given as -2.163%.

Take `Cc1cc(N2CCCC2)nc(Nc2ccc(NC(=O)c3cccc(F)c3)cc2)n1` [TCMDC-124709]: the “% Inhibition” value turned out to be -4.91%.

Turning to `Cc1cccc2nc(-c3ccc(-c4ccc(CNCCCN5CCCC5=O)cc4)cc3)[nH]c12.O=C(O)C(F)(F)F` [TCMDC-132763], the “% Inhibition” value is on record as 3.748%.

Consider `CC[C@H](C)CNC(=O)c1ccnc(-c2ccc(CN3CCC(N4CCCC4)CC3)cc2)c1` [TCMDC-134250], for which the “% Inhibition” value was 36.18%.

Take `Cc1ccc(-c2cc(C(=O)Nc3ccc(S(=O)(=O)N4CCCCC4)cc3)[nH]n2)c(O)c1` [TCMDC-124305]: the “% Inhibition” value is listed as -41.04%.

As to `Cc1cc(N[C@@H](Cc2ccccc2)C(=O)NC2CCCC2)nc(NCc2ccccc2C)n1` [TCMDC-134902], the “% Inhibition” value amounted to -12.74%.

In the case of `CCCCOc1ccc(C(O)C(CN2CCCCC2)c2ccccc2)cc1` (stereo not drawn) [TCMDC-124252], the “% Inhibition” value was 4.712%.

`COc1ccc(CNCCc2cccs2)cc1-c1ccc(S(=O)(=O)NCCN2CCCC2)cc1` [TCMDC-132475]: the “% Inhibition” value was determined as 76.8%.

With `Cc1ccc2nc(C)cc(NC(=O)Nc3ccc(N(C)C)cc3)c2c1` [TCMDC-140108], the “% Inhibition” value worked out at -84.19%.

For the compound `O=C(/C=C/c1ccc(Cl)c(Cl)c1)NCCCCCCN1CCCN(C(=O)Nc2cc(F)cc(F)c2)CC1` [TCMDC-135941], the “% Inhibition” value is reported as 5.109%.

As to `CS(=O)(=O)CCNCc1ccc(-c2ccc3c(Nc4ccc(Cl)cc4F)ccnc3c2)o1` [TCMDC-138445], the “% Inhibition” value was determined as 0.4033%.

On to `C[C@H](Cc1ccc(OCCNC[C@H](O)c2cccc(Cl)c2)cc1)NC[C@H](O)c1ccc(Cl)c(Cl)c1` [TCMDC-131547], for which the “% Inhibition” value is listed as 69.99%.

`N#CN1CC[C@@H](OC(=O)N[C@@H]2C[C@H]2c2ccccc2)C1` [TCMDC-133724]: the “% Inhibition” value is on record as 29.13%.

As for `COC(=O)c1ccc(CC(C)NCC(O)c2cccc(Oc3cccc(C(F)(F)F)c3)c2)cc1` (stereo not drawn) [TCMDC-131489], the “% Inhibition” value is recorded as 30.29%.

As to `COc1ccc(-c2ccc(NC(=O)c3cccc(C#N)c3)cc2)cc1CN1CCCC(C(N)=O)C1` (stereo not drawn) [TCMDC-132533], the “% Inhibition” value turned out to be 78.38%.

For `COC(=O)c1ccc(CCC(C)NCC(O)c2cccc(C(F)(F)F)c2)cc1` (stereo not drawn) [TCMDC-131440], the “% Inhibition” value was 17.3%.

As to `O=C(/C=C/c1ccc(Cl)c(Cl)c1)NCCCCCCN1CCN(C(=O)Nc2ccc(F)c(Cl)c2)CC1` [TCMDC-135833], the “% Inhibition” value was found to be -83.03%.

Regarding `O=C(Nc1ccc(OC2CCN(Cc3ccccc3)C2)c(Cl)c1)c1cccs1` (stereo not drawn) [TCMDC-133970], the “% Inhibition” value is recorded as 30.53%.

`COc1ccc2c(NN=Cc3ccccn3)ccnc2c1` [TCMDC-142028]: the “% Inhibition” value was -6.659%.

As to `C=CCc1cccc(CN2CCC(c3cc(=O)[nH]c(-c4ccccn4)n3)CC2)c1O` [TCMDC-124851], the “% Inhibition” value is given as 46.78%.

In the case of `COc1ccc2nccc([C@@H](O)CN3CCC(NCc4cc5cccc(O)c5c(=O)[nH]4)CC3)c2c1` [TCMDC-141223], the “% Inhibition” value is 13.37%.

Turning to `CS(=O)(=O)c1ccc(-c2nc(NCC3CCCCC3)cc(C(F)(F)F)n2)cc1` [TCMDC-138597], the “% Inhibition” value is recorded as 3.227%.

As to `Cc1cc(C)cc(CC(=O)N2CCC(n3c(C)nc4ccc(C)cc43)CC2)c1` [TCMDC-124789], the “% Inhibition” value is given as 80.51%.

On to `COc1ccc2nccc([C@@H](O)CN3CCC(NC(=O)Cc4cc5ccccc5s4)CC3)c2c1` [TCMDC-141033], for which the “% Inhibition” value amounted to -11.21%.

`CN(C)CCCNCc1ccc(-c2ccc(CNCCOc3ccccc3)cc2)cc1` [TCMDC-141457]: the “% Inhibition” value is on record as 91.94%.

For `OCC1CCN(Cc2ccc(-c3ccc(-c4nc5ccc(C(F)(F)F)cc5[nH]4)cc3)cc2)CC1` [TCMDC-133124], the “% Inhibition” value amounted to -13.18%.

For `O=C(Nc1cccc(CN2CCCN(Cc3cccc(O)c3)CC2)c1)c1ccc2ccccc2c1` [TCMDC-141855], the “% Inhibition” value turned out to be 21.81%.

As to `CC(CCNc1c2ccccc2nc2ccccc12)N1CCN(C)CC1` (stereo not drawn) [TCMDC-138011], the “% Inhibition” value turned out to be 98.03%.

As for `O=C(NCC1CCN(Cc2cccc(F)c2)C1)c1cc(-c2cccc(C(F)(F)F)c2)cs1` (stereo not drawn) [TCMDC-134480], the “% Inhibition” value was 4.488%.

Turning to `O=C(N[C@H](Cc1ccc(Cl)cc1)C(=O)N1CCN(c2ccnc3cc(Cl)ccc23)CC1)[C@H]1Cc2ccccc2CN1` [TCMDC-141498], the “% Inhibition” value was 2.012%.

`CC(C)c1nc2c(N)nc(N)nc2nc1N` [TCMDC-141986]: the “% Inhibition” value was 9.894%.

On to `Cc1[nH]c(C)c(-c2ccc(Oc3ccc(Cl)cc3Cl)cc2)c(=O)c1Br` [TCMDC-137533], for which the “% Inhibition” value is 62.65%.

On to `CC(C)COc1ccc(Cl)cc1Cc1nc(-c2nc3nc(N4CCN(C)CC4)ccc3[nH]2)cs1` [TCMDC-136876], for which the “% Inhibition” value was 6.698%.

As to `Cc1cc(NCCC(=O)NCCOc2ccccc2)nc(NCCOc2ccccc2)n1` [TCMDC-134877], the “% Inhibition” value amounted to 53.53%.

As to `CCOc1ccc2nc3cc([N+](=O)[O-])ccc3c(N)c2c1` [TCMDC-125852], the “% Inhibition” value is on record as 122.1%.

As for `N#Cc1cccc(C(=O)NC2CCN(CCCCCNC(=O)/C=C/c3ccc(Cl)c(Cl)c3)CC2)c1` [TCMDC-135841], the “% Inhibition” value was found to be 88.37%.

On to `COc1ccc(OCC(=O)Nc2cc(-c3nc4ccccc4[nH]3)ccc2Cl)cc1` [TCMDC-125425], for which the “% Inhibition” value amounted to -8.801%.

Take `COc1ccc(-n2nc(C(=O)NCCC3=CCCCC3)c3ccccc3c2=O)cc1` [TCMDC-123609]: the “% Inhibition” value is 10.78%.

As for `CCOc1cc(Cl)c(C(C)NC(=O)c2cccc(OC)c2)cc1OCC` (stereo not drawn) [TCMDC-125450], the “% Inhibition” value amounted to 81.4%.

`COc1ccc2cc(C(=O)NC3CCC(CCN4CCc5cc(C#N)ccc5C4)CC3)[nH]c2c1` (stereo not drawn) [TCMDC-139193]: the “% Inhibition” value is on record as -26.16%.

Take `Cc1nccn1CCNC(=O)CN1CCC2(CCC1=O)CC(=O)c1ccccc1O2` (stereo not drawn) [TCMDC-125379]: the “% Inhibition” value was -42.89%.

Take `O=S(=O)(c1ccc(Cl)cc1Cl)N1CCCCC(c2ccc(C(F)(F)F)cc2)=N1` [TCMDC-134536]: the “% Inhibition” value came out at 0.9055%.
